The results in this text go back to PubChem BioAssay AID425 (Sanford-Burnham Center for Chemical Genomics, 2006).

Molecules are shown by their SMILES. Hit rate of the full screen: of about 110,000 compounds, about 190 (0.17%) were called active. The list comes from a sample in which actives are over-represented; it also holds similar structures and randomly drawn compounds. Measured potencies and affinities stand elsewhere. Unmarked numbers belong to inactive results. Cut-off read from the data, not from the text of the source: active = inhibition above about 50%; inactive = the rest.

For the experiment, the target named is Dual specificity protein phosphatase 6 (Rattus norvegicus) (UniProt Q64346). The experiment in a line: MKP-3 phosphatase inhibitors, primary screen, biochemical, rat enzyme, in vitro (AID 425).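 Note: plate controls were vehicle for no effect and reference inhibitor for full effect.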 The following applies: recombinant MKP-3 phosphatase activity, fluorescence; at 20 µM; hits give high values.
Dual specificity protein phosphatase 6 (Rattus norvegicus), sequence (Q64346 whole entry, looked up): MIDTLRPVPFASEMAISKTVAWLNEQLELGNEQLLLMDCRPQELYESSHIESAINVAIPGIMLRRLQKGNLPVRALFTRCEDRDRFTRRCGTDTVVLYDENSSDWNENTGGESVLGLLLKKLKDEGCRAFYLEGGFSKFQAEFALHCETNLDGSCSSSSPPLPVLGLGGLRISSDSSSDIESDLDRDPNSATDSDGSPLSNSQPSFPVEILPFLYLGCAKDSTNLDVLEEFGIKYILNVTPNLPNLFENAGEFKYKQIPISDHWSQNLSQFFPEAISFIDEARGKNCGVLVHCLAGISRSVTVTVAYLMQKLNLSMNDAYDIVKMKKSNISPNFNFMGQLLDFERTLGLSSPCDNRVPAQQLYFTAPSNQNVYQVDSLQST
As for `COc1ccc(CCNC(=O)C2CCN(S(=O)(=O)N3CCCCC3)CC2)cc1OC`, the inhibition was -1.4%.
For `CC(=O)Nc1ccc(S(=O)(=O)/N=C2\C=CC(=O)c3ccccc32)cc1` the value was 111% (active); for `COC(=O)c1ccc(-n2c(C)cc(/C=N/n3cnnc3)c2C)cc1`, -6.7%; for `CC(C)Cn1c(=S)[nH]c2sc3c(c2c1=O)CC(C)(C)OC3`, 3.9%.
Take `O=[N+]([O-])c1ccc(S(=O)(=O)NCCOc2ccccc2Cl)cc1`: the inhibition was -1.1%.
For `COC(=O)c1c(NC(=O)c2c(C)noc2C)sc2c1CCCCCC2`, the inhibition is -8.3%.
As for `CC(C)OC1=C(Cl)C(=O)c2ccccc2C1=O`, the inhibition was 5.3%.
For the molecule `N#CC1=C(N)N(c2ccccc2)C(c2ccco2)C1(C#N)C#N` (configuration not stated), the inhibition was -9.8%.
For the molecule `CCCOc1ccc(C2/C(=C(/O)c3ccccc3)C(=O)C(=O)N2CCCN(C)C)cc1OC` (configuration not stated), the inhibition was -0.5%.
For `Cn1c(/N=C/c2c(O)ccc3ccccc23)nc2ccccc21` the value was -12.4%; for `Cc1cc(Nc2ccccc2)n(-c2ccccc2)n1`, -6.8%.
For `O=C1NC(=O)/C(=C\c2ccc(-c3ccc(C(=O)O)cc3)o2)S1` the value was 2.5%.
Next, `O=C1C(Cl)=CC(=NS(=O)(=O)c2ccc(Cl)cc2)c2ccccc21`: 95.7% (active); `CC(C)(C)c1ccc(OCC(=O)NC2CCS(=O)(=O)C2)cc1` (configuration not stated): 3%.
Consider `O=c1c2ccccc2nc(-c2ccco2)n1-c1cccc2ccccc12`, for which the inhibition was 2.8%.
Next, `COc1ccc(/C=C2/SC(=O)N(CC(=O)Nc3ccc(C)c(C)c3)C2=O)cc1OC`: 3.6%.
For `Cc1ccc(S(=O)(=O)/N=C2\C=C(n3cnc4ccccc43)C(=O)c3ccccc32)cc1` the value was 36.8%; for `Cn1cccc1/C=C1/C(=O)NC(=S)N(c2cccc(Cl)c2)C1=O`, 60.6% (active).
Next, `CN1C(=O)c2oc3ccc(Br)cc3c(=O)c2C1c1ccncc1` (configuration not stated): 2.2%; `O=C(Nc1ccc(-c2nc3ccccc3[nH]2)cc1)c1ccc(Cl)c(Cl)c1`: 51.8% (active); `Brc1ccc(-c2nc(Cc3ccccc3)no2)cc1`: -2.5%.
With `O=C1N=c2ccccc2=C1c1sc(=Nc2ccccc2)n(-c2ccccc2)c1O`, the inhibition was -2%.
For `Cc1ccc(S(=O)(=O)/N=C2\C=CC(=O)C=C2Cl)cc1`, the inhibition was -0.1%.
For `Cc1ccc(C(=O)c2nocc2C(=O)c2cccs2)cc1` the value was -9.8%; for `CCNC(=S)Nc1ccccc1Cl`, -1.1%.
For the molecule `CC(=O)N(C)c1ccc(NC(=S)Nc2ccccc2)cc1`, the inhibition is 2.9%.
Next, `Cc1ccc(-n2c3c(cc(C(=O)NCCCN4CCOCC4)c2=O)C(=O)CC(C)(C)C3)cc1`: -7.6%.
